Sampled rows, rich in hits. Any-hit rate of the full collection: about 7.1%.
SW480 rereplic: induces DNA re-replication in SW480 colon adenocarcinoma cells; 1.8% of 340,000 active; Potency, µM (top dose mostly 46.1 µM), usual class: activators; SW480 DNA re-replication, Hoechst DNA content imaging, 48 h; also: nearly all actives have a fitted effect of over 55% in size
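Image-based read-out: total Hoechst fluorescence of nuclei (405 nm excitation, 500-530 nm emission), with hits raising the fraction of high-intensity nuclei. SW480 colon cells incubated 48 hr with compounds at 37 C.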
ELG1 repair inh: ELG1-dependent DNA repair inhibition; Potency, µM (doses to about 46.1 µM), usual class: inhibitors; 2.3% of 330,000 active; AID 504467; HEK293T ELG1-luciferase reporter, luminescence, 16 h; DNA damage induced by 5-fluorouridine; also: nearly all actives have a fitted effect of over 55% in size
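In this reporter screen, reduction of luminescence relative to DMSO vehicle indicated activity. Compounds and 5-fluorouridine were added together to 2,000 cells per well, incubated for 16 hr at 37 °C, then developed with ONE-Glo.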
AT treatment: potential ataxia-telangiectasia treatments restoring KAP-1 phosphorylation | F2112 A-T fibroblasts, KAP-1 phosphorylation AlphaLISA; neocarzinostatin DNA damage 30 min before lysis | Potency, µM (titrated, usually from 57.5 µM), actives largely listed as activators | 0.19% of 320,000 active | AID 485349; also: nearly all actives have a fitted effect of over 45% in size
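ATM-like activity read as KAP-1 phosphorylation via AlphaLISA donor/acceptor antibody pairs after lysis and 6 hr at 25C. Cells were ATM-null patient fibroblasts (F2112, hTERT), dosed 60 min, then exposed to the DSB inducer NCS for 30 min.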
p53 reactivation: mutant p53 re-activation in reporter cells; AID 504706; 0.063% of 320,000 active; Potency, µM (doses to about 92.2 µM), actives largely listed as activators; H1299 p53-A138V BP100-luciferase reporter, luminescence, 24 h; also: nearly all actives have a fitted effect of over 45% in size
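p53-null H1299 cells stably carrying temperature-sensitive p53-A138V and a BP100-luciferase reporter were pinned with compounds (4-point, 1:5 series) and held 24 hrs at 37 deg C. Luminescence was read 10 min after detection reagent.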
ELG1 genotox: induces genotoxicity in HEK293T cells with luciferase-tagged ELG1; HEK293T ELG1-luciferase reporter, luminescence, 16 h; Potency, µM (top dose mostly 46 µM), hits mostly activators; 1.3% of 330,000 active; also: nearly all actives have a fitted effect of over 60% in size
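16 hr compound incubation (37 °C, 5% CO2) of HEK293T cells carrying luciferase-tagged ELG1; luciferase then measured by ONE-Glo luminescence after 30 min at RT.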
MCF10A rerep: DNA re-replication induction in MCF 10a cells. AID 624296. MCF 10A DNA re-replication, Hoechst nuclear intensity, 48 h. Potency, µM (top dose mostly 46.1 µM), usual class: activators. 2.9% of 350,000 active; also: nearly all actives have a fitted effect of over 50% in size
Numbers stand for hits; – = inactive; ? = inconclusive; · = no result shown; [ ] = another dose, or the depositor's remark. Calls follow the shape of the dose curve; as a rule, active = well fitted curve in the direction sought with a large enough effect; inconclusive = small, poorly fitted or top-dose-only effect, or another doubt; inactive = no such curve, though single readings can be large; an effect the other way counts as inactive or inconclusive.

SMILES	SW480 rereplic	ELG1 repair inh	AT treatment	p53 reactivation	ELG1 genotox	MCF10A rerep
O=C(NNC(=S)NC1CCCCC1)c1ccc2c(c1)OCO2	–	?	–	?	–	–
Cn1cc([N+](=O)[O-])c(C(=O)NC2CCCCCC2)n1	–	?	–	–	–	–
COc1cccc2nc3c(C(=O)NCCN(C)C)cccc3cc12	9.2µM	·	·	·	·	–
N#CCCOC1(C#CCN2CCCC2)CCCCC1	–	–	–	–	–	–
Cc1ccc(C(C)C)c(OCC(O)CN(C)Cc2ccccc2)c1 (stereo unspecified)	20.6µM	–	–	–	–	?
COc1ccccc1OCC(=O)NNC(=O)C1CCN(c2ncnc3sc(C)c(C)c23)CC1	–	?	–	–	–	–
COc1ccc(-n2ncc3c(=O)n(CC(=O)NC(C)C)cnc32)cc1	–	–	–	·	–	0.92µM
COC(=O)c1cc(C(=O)Nc2cc(C)on2)cc([N+](=O)[O-])c1	–	–	–	?	–	–
CN(C(=O)c1ccc(NC(=O)Cc2ccc(NC(=O)C3CCCN(C(=O)C4CCC4)C3)cc2)cc1)C1CC1 (stereo unspecified)	–	–	–	–	–	–
Nc1nonc1C(=O)NCCNC(=O)c1cccc(Cl)c1	–	–	–	–	–	–
COC(=O)c1cc2occc2n1Cc1ccc(Cl)cc1	?	–	–	–	–	16.4µM
CCCC(=O)N1CCN(c2ccc(NC(=O)c3ccc([N+](=O)[O-])o3)cc2Cl)CC1	–	?	–	–	–	1.8µM
CCCCNc1ncnc2c1cnn2-c1ccc(Cl)cc1	8.2µM	?	–	?	2.31µM	?
Cc1ccc(S(=O)(=O)N2CCC(=O)N(C(COCc3ccc(C(F)(F)F)cc3)Cc3ccccc3)CC2)cc1 (stereo unspecified)	–	–	–	–	–	3.7µM
CC(=O)N(c1nnc(-c2ccc(C)cc2)s1)C1CCCC1	–	?	–	·	?	?
Cc1nn(-c2ccc(F)cc2)c(Cl)c1/C=C(\CCC(=O)O)c1nc2ccccc2s1	–	–	–	–	–	18µM
Cc1ccc(NC(=O)N2CCc3ccccc32)cc1	–	?	–	·	?	–
O=C(NCc1ccccn1)c1ccc(NS(=O)(=O)c2ccccc2)cc1	–	–	–	–	–	–
Cc1sc2ncnc(N3CCN(c4ncccn4)CC3)c2c1C	–	–	–	–	–	?
Brc1cccc(-c2n[nH]c(-c3ccccc3)n2)c1	–	?	·	?	2.31µM	?
O=C(Nc1ccc(Cl)cn1)C1CCN(c2ncnc3c2nc2n3CCCCC2)CC1	?	2.1µM	–	?	–	?
CC1=Nc2nc(N3CCCCCC3)c(C#N)c3c4c(nc(c23)N1)N(c1ccc2ccccc2c1)C(=O)C4	–	·	·	·	·	–
C[C@]12CCC(=O)CC1CCC1C2CC[C@@]2(C)C1CC[C@@]21CCO1 (stereo partly specified)	–	–	–	–	–	?
COC(=O)c1c(NC(=S)NN2CCOCC2)sc2c1CCCC2	–	–	–	–	–	–
CS(=O)(=O)Nc1cccc(C2=NN(C(=O)c3ccccc3)C(c3cccs3)C2)c1 (stereo unspecified)	–	?	–	–	–	–
SMILES	SW480 rereplic	ELG1 repair inh	AT treatment	p53 reactivation	ELG1 genotox	MCF10A rerep
CC(NC(=O)Cc1ccc([N+](=O)[O-])cc1)c1ccc2c(c1)OCO2 (stereo unspecified)	–	–	–	–	–	–
CCc1nc(Nc2ccc(O)cc2)c2oc3ccccc3c2n1	–	16µM	–	–	–	–
C=C1CC[C@H](O)C/C1=C/C=C1\CCC[C@]2(C)[C@@H]([C@H](C)CCCC(C)(C)O)CC[C@@H]12	–	·	·	·	·	11µM
c1ccc2c(c1)oc1c(NCCCn3ccnc3)ncnc12	–	–	–	–	–	–
COCCC(=O)Nc1ccc2c(c1)CN(C(=O)CSC)CC2	–	?	–	–	–	–
CC1(C)CC(=O)C(C=Nc2ccc(O)c(N=CC3=C(O)CC(C)(C)CC3=O)c2)=C(O)C1	–	–	–	–	–	–
CCOC(=O)C1=CNS(=O)(=O)NC1c1ccc(C[C@H](NC(=O)CNC(=O)CCc2ccccc2)C(N)=O)cc1 (stereo partly specified)	–	–	–	–	–	–
COc1ccc(C(=O)Nc2cccc(-c3nnc(-c4ccco4)o3)c2)cc1	–	21µM	–	–	–	?
Cc1ccc(S(=O)(=O)N2CCC(=O)N(C(COCc3cccc(C)c3)Cc3ccccc3)CC2)cc1 (stereo unspecified)	?	?	–	–	–	8.2µM
COc1ccc(-c2csc3nc(C)nc(N4CCN(C(C)=O)CC4)c23)cc1OC	–	–	–	–	–	?
COc1cc(/C=N/NC(=O)CSc2cc(C)c(Br)cc2C)ccc1O	–	16µM	–	–	–	?
COc1ccc(CCC(=O)Nc2ccc(Cn3ccnc3)cc2)cc1	–	–	–	–	–	–
CCOc1ccc(N(CC(=O)Nc2cccc(N(C)S(C)(=O)=O)c2)S(=O)(=O)c2ccccc2)cc1	–	13µM	–	–	–	–
COc1ccc(NC(=O)CN(C)C(=O)c2cn(-c3ccccc3)nc2-c2ccc(Cl)cc2)cc1	23µM	?	–	–	–	–
COc1ccc(CN2C(=O)CN=C2Nc2cc(C)ccc2C)cc1	–[9.22 µM]	?	·	–	18.4µM	–
O=C1CSC(c2cccc([N+](=O)[O-])c2)N1Cc1ccccc1 (stereo unspecified)	–	–	–	·	–	–
CCOc1ccc(C(=O)C(CN2CCOCC2)c2ccccc2)cc1 (stereo unspecified)	5.17µM	?	–	–	–	7.31µM
COc1cccc(/C=C/C(=C2/C(=O)N(c3ccccc3)N=C2C)c2ccccc2)c1OC	–	7.3µM	–	–	–	–
O=C(Nc1ccc(S(=O)(=O)N2CCOCC2)cc1)c1ccc([N+](=O)[O-])cc1Cl	?	?	–	–	–	?
COc1ccc(/C=N/NC(=O)c2ccc(CN3C(=O)c4cccc5cccc3c45)cc2)cc1O	–	?	–	–	–	16µM
COc1ccc(/C=N/NC(=O)c2nc(-c3ccccc3)cc(-c3ccccc3)n2)cc1	–	6.5µM	–	–	–	?
Cc1cc(C=C2C(=O)c3ccccc3C2=O)c(C)n1-c1ccc(Cl)cc1	–	?	–	–	4.6µM	–
CC(C)(C)C(=O)NC(Nc1cccc2cccnc12)C(Cl)(Cl)Cl (stereo unspecified)	23.1µM	–	–	–	–	20.6µM

High-throughput results deposited in PubChem by National Center for Advancing Translational Sciences (NCATS).
